Assay results from PubChem BioAssay (NCI).
Compounds without any hit were thinned out: in the full panel of roughly 83,000, 20% have a hit.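 Compound tested at a single concentration for 48 hours in 96-well plates; a percent growth value below 10 was scored as active.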 A number with no mark means an inactive call. Active and inactive are the calls of the source.

Tests used:
Experiment in all cases: NCI-60 one-dose screen, 48 h (100 = growth as untreated, 0 = no growth, -100 = all killed)
Details in all cases: 10 µM unless noted
[1] = system: HCT-15 colon
[2] = system: HT29 colon
[3] = system: SNB-75 CNS
[4] = system: SNB-19 CNS
[5] = system: U251 CNS
[6] = system: PC-3 prostate
[7] = system: SK-MEL-5 melanoma
[8] = system: UACC-62 melanoma
[9] = system: LOX IMVI melanoma
[10] = system: SK-MEL-28 melanoma
[11] = system: SK-MEL-2 melanoma
[12] = system: EKVX NSCLC
[13] = system: SN12C renal
[14] = system: UO-31 renal
[15] = system: TK-10 renal
[16] = system: ACHN renal
[17] = system: CAKI-1 renal
[18] = system: A498 renal
[19] = system: CCRF-CEM leukemia
[20] = system: MOLT-4 leukemia

| Compound | growth [1] | growth [2] | growth [3] | growth [4] | growth [5] | growth [6] | growth [7] | growth [8] | growth [9] | growth [10] | growth [11] | growth [12] | growth [13] | growth [14] | growth [15] | growth [16] | growth [17] | growth [18] | growth [19] | growth [20] |
| --- | --- | --- | --- | --- | --- | --- | --- | --- | --- | --- | --- | --- | --- | --- | --- | --- | --- | --- | --- | --- |
| CCOC(=O)C(=O)/C(=C\c1ccc(Cl)cc1)C(=O)N1C(=S)NC(=O)C1CC(C)C (stereo not drawn) | 92.8% | 108% | 101% | 99.1% | 101% | 93.6% | 92.8% | 91.5% | 112% | 95.1% | 112% | 91% | 96.9% | 86.1% | 135% | 99.5% | 91.3% | 102% | 91.2% | 98.4% |
| COc1cc(OC)cc(C(=O)Nc2sc3c(c2C(N)=O)CCC(=O)C3)c1 | 10.9% | 39.6% | 47.9% | 25.1% | 10.3% | 8.96% (active) | 63.1% | 20.4% | 22.1% | 48% | 86.8% | 89% | 50.9% | 67.5% | 66.5% | 38.6% | 10.6% | 82.6% | 8.55% (active) | – |
| COC(=O)C(Cc1ccccc1)Nc1nc(NC(Cc2ccccc2)C(=O)OC)nc(N2CCOCC2)n1 (stereo not drawn) | 106% | 101% | 90.5% | 104% | 105% | 103% | 98.7% | 90.2% | 105% | 109% | 111% | 105% | 104% | 81.2% | 103% | 109% | 86.8% | 107% | 105% | 101% |
| C#C[C@]1(O)CC[C@H]2[C@@H]3CC=C4c5sc(-c6cccc(O)c6)nc5CC[C@]4(C)[C@H]3CC[C@@]21C | -25.2% (active) | -13.7% (active) | -52.7% (active) | -19.8% (active) | -47.6% (active) | -54.7% (active) | -77.1% (active) | -61.3% (active) | -62.4% (active) | -68.8% (active) | -24.6% (active) | 7.48% (active) | -48.6% (active) | -30.4% (active) | 2.76% (active) | -58.7% (active) | -19.9% (active) | -66.9% (active) | -31.8% (active) | -11.8% (active) |
| COc1ccccc1N1CCN(C2=CC(=O)C(C)=C(C)C2=O)CC1 | 100% | 104% | 102% | 104% | 98.1% | 95.9% | 99.4% | 99.5% | 94.8% | 119% | 101% | 101% | 104% | 93.7% | 116% | 110% | 104% | 86.3% | 101% | 93.3% |
| O=C(Cn1cc[n+](CC(=O)c2ccc(-c3ccccc3)cc2)c1)Nc1cccc2cccnc12 | 101% | 59.8% | 63.4% | 57.7% | 58.3% | 54.5% | 69.6% | 59.1% | 79.2% | 74.9% | 83% | 86.8% | 75.9% | 94.3% | 119% | 105% | 102% | 88.6% | 64.9% | 73.5% |
| Nc1nc(N)c2c(n1)NC(c1ccc(C(F)(F)F)cc1)CC(c1ccc(Nc3nc(NCCO)nc(N4CCOCC4)n3)cc1)=N2 (stereo not drawn) | 37.2% | 50.4% | 66% | 84% | 45.6% | 49.2% | 64.6% | 82.2% | 49.7% | 81.7% | 80.6% | 85.5% | 78.2% | 80.4% | 97.5% | 88.3% | 79.7% | 72.6% | 35.1% | 23.8% |
| Nc1cc(-c2c[nH]c3ccc(Br)cc23)nc2cc(-c3c[nH]c4ccc(Br)cc34)nn12 | 2.64% (active) | -33.8% (active) | 41.9% | 41.2% | -47.8% (active) | 14.5% | 36.7% | 11.6% | -52.8% (active) | 49.9% | -43.7% (active) | 31.7% | 26.8% | 41.3% | 35.7% | 7.87% (active) | 21.1% | 7.08% (active) | 7.39% (active) | -3.94% (active) |
| O=S(=O)(NCCCNc1nccc(-c2[nH]c(-c3ccccc3)nc2-c2ccc(Cl)c(O)c2)n1)c1cccc(F)c1 | 38.6% | 61.7% | 104% | 82.9% | 64.4% | 46.8% | 23.5% | 19.3% | 39.8% | 25.3% | 18.5% | 65.2% | 68.2% | 56.6% | 98.2% | 57.2% | 56.1% | 101% | 32.9% | 40.3% |
| CCCCCc1ccc(S(=O)(=O)Nc2cccc(-c3csc(NC(=O)CCCCCN4CCN(C)CC4)n3)c2)cc1 | -7.05% (active) | 7.36% (active) | 85.9% | 72.3% | 26.2% | 50.3% | -66.8% (active) | 63.2% | -83.8% (active) | -18.9% (active) | 98.3% | 71% | 79.8% | 75.9% | 107% | 86.4% | 79.5% | 78.7% | 5.75% (active) | 3.35% (active) |
| CCc1nn2c(C)cc(C)nc2c1Cc1ccc(/C=C/CN2CCN(CCOCCOCCN3CCN(C/C=C/c4ccc(Cc5c(CC)nn6c(C)cc(C)nc56)cc4)CC3)CC2)cc1 | -81.1% (active) | -35.8% (active) | 99% | 17.7% | -47% (active) | 24.8% | -97.5% (active) | -86.4% (active) | -88.4% (active) | -88.9% (active) | 79.4% | 46.6% | 31.4% | -95.9% (active) | 103% | 1.5% (active) | -16.2% (active) | 69.7% | -10.2% (active) | -17.6% (active) |
| CS(=O)(=O)c1ccc(-c2nn(-c3ccccc3)cc2/C=N/NC(=O)c2nc(N)n[nH]2)cc1 | 88.9% | 101% | 103% | 101% | 101% | 100% | 98.6% | 90.8% | 84.7% | 108% | 108% | 90.3% | 94.7% | 96.8% | 110% | 93.7% | 96.6% | 101% | 43.7% | 67.1% |
| Oc1cccc2ccc(-c3nnc(SCc4ccc(O)c5ncccc45)o3)nc12 | 8.78% (active) | 56.8% | 34.3% | 12.9% | 13.3% | 9.67% (active) | -63.7% (active) | 9.35% (active) | 8.81% (active) | 35.2% | 8.17% (active) | 17.5% | 7.07% (active) | -6.85% (active) | 27.9% | 7.94% (active) | 8.28% (active) | 35.2% | 19.6% | 17.4% |
| COc1cc(Cn2cc3c(c2)-c2onc(CN4CCCC4)c2CC3)cc(OC)c1OC | 94.7% | 105% | 104% | 90.6% | 96.8% | 92.5% | 79.8% | 81.2% | 97.6% | 95.2% | 101% | 75.9% | 96.7% | 78.1% | 111% | 97.5% | 91.7% | 94.4% | 89% | 91.8% |
| COc1cc2nc(Cl)nc(Nc3cccc(C4=Nc5c(N)nc(N)nc5NC(c5ccc(Br)cc5)C4)c3)c2cc1OC (stereo not drawn) | 7.34% (active) | 19.8% | 84.3% | 28.7% | -46.5% (active) | 64.7% | 75.5% | 107% | 27.6% | 99.1% | 94.2% | 97.1% | 99% | 92.9% | 114% | 101% | 90.3% | 90.6% | 10.9% | – |
